“And” between values parts separate entries of the source, which are not always exact repeats. Identical values can stand only once. Results filed as inconclusive are left out. Unmarked numbers belong to inactive results. The source made the active and inactive calls. The call rests on the fitted dose curve; in most records, active means well fitted inhibition curve with a large enough effect; inconclusive means small, poorly fitted or top-dose-only effect; inactive means flat fitted curve, though single readings scatter.
On the % scale 0 is the no-effect control and ±100 the full control effect; potency means the concentration at half of the fitted maximal effect.

The assay has as its system NIH3T3. Put plainly: Cytotoxic Profiling of Annotated Libraries Using Quantitative High-Throughput Screening (AID 1296008). Further: nearly all actives have a fitted effect of over 60% in size. Particulars: Five cell lines viability, CellTiter-Glo ATP luminescence, 48-72 h; max response: active compounds read low. An outline of the steps: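 Compounds were pin-transferred onto cells and incubated 48 or 72 hr at 37 degree Celsius, 95% humidity. CellTiter-Glo was added, plates sat 10 min at room temperature, then ATP-coupled luminescence was imaged as the viability read-out.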
On the technique in general: Cellular ATP, detected with luciferase, serves as a proxy for viable cell number.
Turning to `CCCN[C@H]1CCc2nc(N)sc2C1`, the max response is 4.11% and -1.47%.

Take `CCOCC(O)COc1ccc(NC(=O)CC[S+](C)C)cc1` (stereo not drawn): the max response is 4.96% and 4.72%.

`COc1cc(NS(=O)(=O)c2ccc(N)cc2)nc(OC)n1`: the max response was -5.03% and -1.81%.

Regarding `COC(=O)Nc1nc2ccc(C(=O)c3ccccc3)cc2[nH]1`, the Potency is 18.8 µM (active) and 2.64 µM (active).

Take `O=C(N[C@H](CO)[C@H](O)c1ccc([N+](=O)[O-])cc1)C(Cl)Cl`: the max response is 4.84% and -8.61%.

For the compound `CCCc1cc(C(N)=S)ccn1`, the max response was -7.14% and -4.81%.

For the compound `O=C(O)c1cn(C2CC2)c2cc(N3CCNCC3)c(F)cc2c1=O`, the outcome was inactive.

`O=C(O)CCn1c2c(c3ccccc31)C[C@H](NS(=O)(=O)c1ccc(F)cc1)CC2`: the max response was -9.59% and 4.36%; the outcome was inactive.

For the compound `Cc1noc(NS(=O)(=O)c2ccc(N)cc2)c1C`, the max response was -2.78% and -1.88%.

Regarding `CCn1cc(C(=O)O)c(=O)c2cc(F)c(N3CCN(C)CC3)cc21`, the max response was -2.14% and the call was inactive.

Take `O=C(O)CSCC(=O)NC1CCSC1=O` (stereo not drawn): the max response is 2.01% and the compound was called inactive.

Regarding `CN(C)CCc1c[nH]c2ccc(CS(=O)(=O)N3CCCC3)cc12`, the max response was -1.45% and -5.53%.

For `CO[C@@H]1[C@@H](OC(N)=O)[C@@H](O)[C@H](Oc2ccc3c(O)c(NC(=O)c4ccc(O)c(CC=C(C)C)c4)c(=O)oc3c2C)OC1(C)C`, the max response was -2.07% and -24%.

For `CCOc1cc(N)c(Cl)cc1C(=O)NCC1CN(Cc2ccc(F)cc2)CCO1` (stereo not drawn), the max response is 1.17% and the compound was classed as inactive.

Turning to `CCC(=O)O[C@]1(C(=O)SCF)[C@H](C)C[C@H]2[C@@H]3C[C@H](F)C4=CC(=O)C=C[C@]4(C)[C@@]3(F)[C@@H](O)C[C@@]21C`, the max response is 1.81% and -2.44%.

Turning to `Cc1oc(=O)oc1CN1CCN(c2cc3c(cc2F)c(=O)c(C(=O)O)c2n3C(C)S2)CC1` (stereo not drawn), the max response was -0.29% and the compound was classed as inactive.

On to `NC1(c2ccc(-c3nc4ccn5c(=O)[nH]nc5c4cc3-c3ccccc3)cc2)CCC1`, for which the max response is -6.67%.

On to `C[C@@H](CN1CC(=O)NC(=O)C1)N1CC(=O)NC(=O)C1`, for which the Potency is 187 nM (active).

Turning to `OC(Cn1cncn1)(Cn1cncn1)c1ccc(F)cc1F`, the max response is -0.561% and -16.4%.

Turning to `O=NN(CCCl)C(=O)NC1CCCCC1`, the max response was -1.41% and the compound was classed as inactive.

In the case of `Clc1ccccc1CN1CCc2sccc2C1`, the max response is 1.51% and 3.19%.

In the case of `Cn1c(=O)c2c(ncn2CC(O)CO)n(C)c1=O` (stereo not drawn), the max response was 2.82% and -0.547%.

As to `Cc1cccc(N(C)C(=S)Oc2ccc3ccccc3c2)c1`, the max response was -1.35% and 4.99%.

Regarding `CN(CCOc1ccc(CC2SC(=O)NC2=O)cc1)c1ccccn1` (stereo not drawn), the max response is 0.939%.

Regarding `COC(c1ccccc1)(c1ccccc1)[C@H](Oc1nc(C)cc(C)n1)C(=O)O`, the max response is -19.9% and the compound was called inactive.

With `CCc1cc(C(N)=S)ccn1`, the max response is -2.49% and the outcome was inactive.

Take `COCCCOc1cc(C[C@@H](C[C@H](N)[C@@H](O)C[C@H](C(=O)NCC(C)(C)C(N)=O)C(C)C)C(C)C)ccc1OC`: the max response is -0.804% and the compound was called inactive.

For the compound `CCN(C)C(=O)Oc1cccc([C@H](C)N(C)C)c1`, the max response is 1.74% and -5.17%.

`CCn1cc(C(=O)O)c(=O)c2cc(F)c(N3CCNCC3)nc21`: the result was inactive.

In the case of `CC[C@H](NC(C)C)[C@H](O)c1ccc(O)c2[nH]c(=O)ccc12`, the max response is 2.87% and -5.91%.

`CC(C)OC(=O)C(C(=O)OC(C)C)=C1SC=CS1`: the max response was 0.152% and the compound was classed as inactive.

For `COc1ccc(-c2ccc3cc(C(=O)O)ccc3c2)cc1C12CC3CC(CC(C3)C1)C2`, the max response was 4.1% and the outcome was inactive.

Regarding `CCOC(=O)c1ccc(OC(=O)CCCCCN=C(N)N)cc1`, the result was inactive.

Take `O=S(=O)(c1cccc2cnccc12)N1CCCNCC1`: the max response was 0.496% and -3.33%.

In the case of `CNC1CCCN(c2c(F)cc3c(=O)c(C(=O)O)cn(C4CC4)c3c2OC)C1` (stereo not drawn), the max response is -6.02% and the compound was classed as inactive.

As for `COc1ccc2c(c1)c(CC(=O)OCC(=O)O)c(C)n2C(=O)c1ccc(Cl)cc1`, the max response is -11.9% and 4.26%.

For the origin of these results see PubChem BioAssay (NCATS).
